According to PubChem BioAssay (NCATS):
Results filed as inconclusive are left out. Calls of active or inactive are those of the source. Unless noted, calls come from the whole dose curve; as a rule, active = well fitted curve in the direction sought with a large enough effect; inconclusive = small, poorly fitted or top-dose-only effect, or another doubt; inactive = no such curve, though single readings can be large; an effect the other way counts as inactive or inconclusive.

Legend:
[1] = target: Lysosomal acid glucosylceramidase (Homo sapiens) (UniProt P04062); test: Glucocerebrosidase-p2 (AID 348; in the data active = potency below about 10 µM; note: potency is the fitted concentration of half-maximal effect); settings: purified GBA, blue fluorogenic substrate, 40 min
Sequence of Lysosomal acid glucosylceramidase (Homo sapiens) (P04062 whole entry, looked up): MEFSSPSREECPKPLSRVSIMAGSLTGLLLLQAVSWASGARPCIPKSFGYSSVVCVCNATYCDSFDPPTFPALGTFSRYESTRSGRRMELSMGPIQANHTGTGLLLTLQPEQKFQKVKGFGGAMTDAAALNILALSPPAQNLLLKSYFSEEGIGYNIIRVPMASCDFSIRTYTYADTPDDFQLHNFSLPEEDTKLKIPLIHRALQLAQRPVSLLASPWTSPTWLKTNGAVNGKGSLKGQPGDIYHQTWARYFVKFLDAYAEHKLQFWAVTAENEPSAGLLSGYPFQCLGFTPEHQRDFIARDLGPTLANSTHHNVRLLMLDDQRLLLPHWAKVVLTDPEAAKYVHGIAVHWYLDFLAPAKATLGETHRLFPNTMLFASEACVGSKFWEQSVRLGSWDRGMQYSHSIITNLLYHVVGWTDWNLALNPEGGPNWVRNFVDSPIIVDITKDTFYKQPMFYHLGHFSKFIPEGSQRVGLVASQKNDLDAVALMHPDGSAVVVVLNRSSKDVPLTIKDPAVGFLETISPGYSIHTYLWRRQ
Method in brief: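 Normal human glucocerebrosidase (0.2 nM) with blue fluorogenic substrate (80 uM final) in citrate/phosphate pH 5.9 with 10mM sodium taurocholate, 0.01% tween-20; 40 min RT, NaOH/glycine stop; fluorescence Ex 365/Em 440; AC50 from a titration from 0.6 nM upwards.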

[2] = AP1 Signaling Pathway (AID 357; active = well fitted curve in either direction with a large enough effect, not every such curve was filed as active;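 note: ME-180 reporter cells stimulated with EGF at its EC50 level; % is set by controls: 0 for no effect and ±100 for the full control effect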); settings: ME-180 AP-1-bla reporter, EGF-induced, beta-lactamase ratio, 5 h; at 7.69 µM (top of the series) unless noted
Method in brief: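 Beta-lactamase reporter under AP-1 response element, ME-180 background. Stimulus: EC50 EGF. Compound exposure 5 h, 37 °C. Detection: CCF4, 2.5 h RT, 460/530 nm. Values: AC50 from titration.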

[3] = NFAT Signaling Pathway (AID 444; active = well fitted curve in either direction with a large enough effect, not every such curve was filed as active;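 note: carbachol stimulus at about its EC50 of 1 µM final; % is set by controls: 0 for no effect and ±100 for the full control effect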); settings: Jurkat NFAT-bla M1, carbachol, beta-lactamase ratio, 5 h; at 7.69 µM (top of the series) unless noted
Method in brief: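 Read-out: CCF4 FRET ratio (460 nm/530 nm) after 1 h RT dye loading, used for %activity and AC50 from titration series. Cells: Jurkat NFAT-β-lactamase/M1 line, treated with compound plus 1 uM carbachol for 5 h, 37 °C.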

[4] = Stat Signaling Pathway (AID 446; active = well fitted curve in either direction with a large enough effect, not every such curve was filed as active;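 note: ME-180 cervical cancer cells given 40 pM IL-6 alongside compound; SIE-controlled beta-lactamase reporter measured as 460/530 nm FRET emission ratio; % is set by controls: 0 for no effect and ±100 for the full control effect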); settings: ME-180 SIE beta-lactamase reporter, IL-6 stimulated, 5 h; at 7.69 µM (top of the series) unless noted
Method in brief: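 Overnight-plated ME-180 cells bearing a STAT Inducible Element beta-lactamase reporter; 5 h co-exposure to compound and 40 pM IL-6; values normalized to 300 pM IL-6 and 125 nM JAK inhibitor controls.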

[5] = target: Glucocorticoid receptor (Homo sapiens) (UniProt P04150); test: GR-GFP Redistribution (AID 450;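 active = compounds whose dose series gives a full or clear partial fitted curve of increased nuclear translocation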; note: potency is the fitted concentration of half-maximal effect); settings: U2OS GR-GFP nuclear translocation, laser cytometry, 2 h
Sequence of Glucocorticoid receptor (Homo sapiens) (P04150 whole entry, looked up, the tested form may be a part): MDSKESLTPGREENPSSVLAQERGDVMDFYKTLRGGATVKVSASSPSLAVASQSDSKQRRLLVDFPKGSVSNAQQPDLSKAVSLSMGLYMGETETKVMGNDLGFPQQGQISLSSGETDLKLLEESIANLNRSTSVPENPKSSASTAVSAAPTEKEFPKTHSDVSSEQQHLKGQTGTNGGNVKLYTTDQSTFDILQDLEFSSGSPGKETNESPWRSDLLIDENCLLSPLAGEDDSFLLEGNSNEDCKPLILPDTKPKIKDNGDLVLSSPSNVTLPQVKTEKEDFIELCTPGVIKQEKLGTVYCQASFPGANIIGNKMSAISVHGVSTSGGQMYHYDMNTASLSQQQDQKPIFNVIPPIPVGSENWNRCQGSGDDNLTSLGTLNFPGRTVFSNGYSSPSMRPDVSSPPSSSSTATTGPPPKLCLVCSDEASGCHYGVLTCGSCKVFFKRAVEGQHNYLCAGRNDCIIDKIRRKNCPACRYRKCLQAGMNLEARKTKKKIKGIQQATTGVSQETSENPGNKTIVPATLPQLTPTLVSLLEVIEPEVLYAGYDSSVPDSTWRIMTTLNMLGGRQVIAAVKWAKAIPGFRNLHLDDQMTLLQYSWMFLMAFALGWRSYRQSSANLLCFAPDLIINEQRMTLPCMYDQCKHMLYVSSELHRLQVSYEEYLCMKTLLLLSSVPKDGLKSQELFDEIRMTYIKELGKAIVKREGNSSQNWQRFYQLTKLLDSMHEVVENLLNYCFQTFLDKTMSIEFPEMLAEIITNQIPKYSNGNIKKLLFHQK

[6] = target: Glucocorticoid receptor (Homo sapiens) (UniProt P04150); test: GR-EFC Redistribution (AID 451; calls by dose curve; note: potency is the fitted concentration of half-maximal effect); settings: CHO-K1 GR-EFC translocation, beta-gal luminescence, 2 h
Method in brief: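 Translocation of GR-ED fusion to nuclear EA restores b-gal, read by luminescence after 1 h room-temperature detection. Engineered CHO-K1 biosensor cells, 1,000/well, exposed 2 h at 37 C to titrations up to 46 uM final.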

[7] = target: Mitogen-activated protein kinase 10 (Mus musculus) (UniProt Q61831); test: JNK3 AlphaScreen Assay (AID 530; active = well fitted curve in either direction with a large enough effect, not every such curve was filed as active;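 note: kinase came from lysate of stimulated human HepG2 cells; signal reports phosphorylation of biotinylated GST-cJun 1-79 at Ser73 with 10 µM ATP; % is set by controls: 0 for no effect and ±100 for the full control effect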); settings: JNK3 lysate, c-Jun phosphorylation; series mostly up to 57.1 µM
Method in brief: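 qHTS titrations with 15 min compound pre-incubation before adding ATP (10 uM final). Read-out: AlphaScreen of Ser73-phosphorylated biotin-GST-cJun using HepG2 lysate JNK3 activated by IL-1β and TNFα.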

[8] = target: 3',5'-cyclic-AMP phosphodiesterase 4B (Homo sapiens) (UniProt Q07343); test: qHTS Assay for Inhibitors of PDE-IV (AID 607; active = well fitted activation curve with a large enough effect in the main read-out, with a control signal flat, not every such curve was filed as active; note: % of control where 0% means no effect); settings: HEK293 ACTOne CNG channel cells, membrane potential fluorescence; series mostly up to 22.9 µM
Sequence of 3',5'-cyclic-AMP phosphodiesterase 4B (Homo sapiens) (Q07343 whole entry, looked up): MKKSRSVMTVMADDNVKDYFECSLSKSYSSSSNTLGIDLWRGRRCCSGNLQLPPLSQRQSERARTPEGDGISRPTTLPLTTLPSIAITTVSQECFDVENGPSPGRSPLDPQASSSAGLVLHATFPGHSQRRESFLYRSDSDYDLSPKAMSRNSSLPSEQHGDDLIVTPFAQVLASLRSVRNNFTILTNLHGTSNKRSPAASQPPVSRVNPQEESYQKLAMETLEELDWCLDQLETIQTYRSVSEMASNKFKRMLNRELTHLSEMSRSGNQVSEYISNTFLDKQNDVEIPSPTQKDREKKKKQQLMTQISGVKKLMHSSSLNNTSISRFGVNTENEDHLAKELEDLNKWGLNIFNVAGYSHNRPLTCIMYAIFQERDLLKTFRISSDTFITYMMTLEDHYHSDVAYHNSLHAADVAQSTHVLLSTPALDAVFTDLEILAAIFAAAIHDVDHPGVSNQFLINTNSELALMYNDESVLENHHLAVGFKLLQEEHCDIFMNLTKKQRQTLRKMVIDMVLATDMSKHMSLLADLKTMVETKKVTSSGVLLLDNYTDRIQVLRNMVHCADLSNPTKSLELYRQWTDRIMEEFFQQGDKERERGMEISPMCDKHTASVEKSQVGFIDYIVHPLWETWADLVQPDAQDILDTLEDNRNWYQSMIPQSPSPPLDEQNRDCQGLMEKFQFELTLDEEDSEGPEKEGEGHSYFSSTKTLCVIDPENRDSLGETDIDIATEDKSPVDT
Method in brief: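 Live HEK293 cells with a modified cyclic nucleotide-gated (CNG) channel report intracellular cAMP via membrane-potential dye fluorescence (ex 535/em 590 nm). Endogenous PDE-IV was targeted. Compounds were tested at up to 22.9 uM final; RO 20-1724 100 uM served as control.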

[9] = qHTS Assay for Lipid Storage Modulators (AID 1519; calls by dose curve); settings: Drosophila S3 cells, BODIPY lipid droplet/cell ratio, laser cytometry, cells loaded with oleic acid; for activity change, negative = inhibition: at 57.5 µM (top of the series)
Method in brief: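 Cells seeded at 5,000 per well were treated with compounds over a concentration series and loaded with oleic acid (400 uM, as added). Lipid droplet fluorescence (488 nm excitation, 500-530 nm channel) was read by laser-scanning cytometry and normalized to 20 uM Triacsin C.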

[10] = target: Dual specificity protein kinase CLK4 (Homo sapiens) (UniProt Q9HAZ1); test: qHTS Assay for Inhibitors of CDC-like Kinase 4 (ADP-FP Assay) (AID 1795); settings: Transcreener ADP fluorescence polarization; series mostly up to 50 µM;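 note: recombinant human CLK4 phosphorylating RS repeat peptide at 1 µM ATP; % is set by controls: 0 for no effect and ±100 for the full control effect; nearly all actives have a fitted effect of over 60% in size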
Sequence of Dual specificity protein kinase CLK4 (Homo sapiens) (Q9HAZ1 whole entry, looked up): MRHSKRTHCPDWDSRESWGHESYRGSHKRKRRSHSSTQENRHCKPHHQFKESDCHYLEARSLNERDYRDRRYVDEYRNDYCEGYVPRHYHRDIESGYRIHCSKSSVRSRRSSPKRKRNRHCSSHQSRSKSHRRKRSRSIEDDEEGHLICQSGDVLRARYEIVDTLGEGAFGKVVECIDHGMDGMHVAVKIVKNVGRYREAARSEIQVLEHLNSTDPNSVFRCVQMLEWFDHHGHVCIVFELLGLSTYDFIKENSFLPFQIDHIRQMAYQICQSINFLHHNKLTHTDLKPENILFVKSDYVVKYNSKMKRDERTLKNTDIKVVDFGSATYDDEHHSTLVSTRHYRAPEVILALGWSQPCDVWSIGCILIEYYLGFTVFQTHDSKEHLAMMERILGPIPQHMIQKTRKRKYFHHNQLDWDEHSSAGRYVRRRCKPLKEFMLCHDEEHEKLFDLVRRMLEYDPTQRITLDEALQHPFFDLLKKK
Method in brief: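 Recombinant Clk4 (6.25 nM) phosphorylated 100 uM RS repeat peptide with 1 uM ATP in 25 mM Tris pH 7.5, 10 mM MgCl2, 0.5 mM EGTA, 2.5 mM DTT, 0.01% Triton X-100 for 1 h. ADP was detected by Transcreener ADP2 competitive fluorescence polarization after 30 min at room temperature.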

[11] = target: Ubiquitin carboxyl-terminal hydrolase 1 (Homo sapiens) (UniProt O94782); test: Inhibitors of USP1/UAF1: Pilot qHTS (AID 504865); settings: purified USP1/UAF1, Ub-rhodamine cleavage fluorescence; series mostly up to 54.9 µM;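 note: rhodamine fluorescence freed from ubiquitin-rhodamine substrate followed over time; top concentration of the series differs between compounds; % is set by controls: 0 for no effect and ±100 for the full control effect; nearly all actives have a fitted effect of over 35% in size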
Sequence of Ubiquitin carboxyl-terminal hydrolase 1 (Homo sapiens) (O94782 whole entry, looked up): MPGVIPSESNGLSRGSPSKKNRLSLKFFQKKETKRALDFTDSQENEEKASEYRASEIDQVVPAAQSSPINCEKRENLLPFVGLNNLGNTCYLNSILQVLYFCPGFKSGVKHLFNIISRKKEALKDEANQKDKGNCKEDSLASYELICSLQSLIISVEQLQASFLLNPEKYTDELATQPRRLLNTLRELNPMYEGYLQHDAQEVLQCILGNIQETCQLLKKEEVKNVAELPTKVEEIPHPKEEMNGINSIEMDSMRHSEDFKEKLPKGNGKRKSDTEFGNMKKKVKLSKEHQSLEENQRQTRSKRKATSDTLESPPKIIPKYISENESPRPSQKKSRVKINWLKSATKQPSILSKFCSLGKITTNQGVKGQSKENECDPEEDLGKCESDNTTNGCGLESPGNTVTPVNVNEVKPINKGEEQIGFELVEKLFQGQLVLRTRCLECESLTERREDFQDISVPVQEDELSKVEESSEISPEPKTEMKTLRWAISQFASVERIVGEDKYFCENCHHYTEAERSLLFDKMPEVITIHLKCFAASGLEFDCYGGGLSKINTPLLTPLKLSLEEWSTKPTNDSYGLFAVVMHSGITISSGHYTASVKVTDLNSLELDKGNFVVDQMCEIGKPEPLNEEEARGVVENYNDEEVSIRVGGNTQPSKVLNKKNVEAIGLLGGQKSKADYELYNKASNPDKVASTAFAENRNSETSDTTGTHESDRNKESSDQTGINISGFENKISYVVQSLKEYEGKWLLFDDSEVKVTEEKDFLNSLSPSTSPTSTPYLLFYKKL
Method in brief: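 USP1/UAF1 complex at 1 nM preincubated 15 min at room temperature with compound, then Ub-Rho substrate added at 150 nM final. Fluorescence (480/540 nm) read kinetically in 50 mM HEPES pH 7.8, 0.5 mM EDTA, 1 mM TCEP, 0.1 mg/ml BSA, 0.01% Tween-20.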

[12] = Primary qHTS for small molecule stabilizers of the endoplasmic reticulum resident proteome: Secreted ER Calcium Modulated Protein (SERCaMP) assay (AID 1508630); settings: SH-SY5Y GLuc-SERCaMP (Gaussia luciferase released on ER calcium loss) secretion, thapsigargin, luminescence; series mostly up to 38.4 µM; note: % is set by controls: 0 for no effect and ±100 for the full control effect
Method in brief: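 The SH-SY5Y reporter protocol was run at 3 concentrations up to 38.3 uM (primary) or 11 concentrations (follow-up): 16 h compound, 100 nM thapsigargin for 4 h, then extracellular luciferase luminescence.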

[13] = target: Cytochrome P450 1A2 (Homo sapiens) (UniProt P05177); test: p450-cyp1a2 (AID 410; calls by dose curve; note: potency is the fitted concentration of half-maximal effect); settings: recombinant CYP1A2, luciferin-ME demethylation, luminescence; series mostly up to 57 µM
Sequence of Cytochrome P450 1A2 (Homo sapiens) (P05177 whole entry, looked up): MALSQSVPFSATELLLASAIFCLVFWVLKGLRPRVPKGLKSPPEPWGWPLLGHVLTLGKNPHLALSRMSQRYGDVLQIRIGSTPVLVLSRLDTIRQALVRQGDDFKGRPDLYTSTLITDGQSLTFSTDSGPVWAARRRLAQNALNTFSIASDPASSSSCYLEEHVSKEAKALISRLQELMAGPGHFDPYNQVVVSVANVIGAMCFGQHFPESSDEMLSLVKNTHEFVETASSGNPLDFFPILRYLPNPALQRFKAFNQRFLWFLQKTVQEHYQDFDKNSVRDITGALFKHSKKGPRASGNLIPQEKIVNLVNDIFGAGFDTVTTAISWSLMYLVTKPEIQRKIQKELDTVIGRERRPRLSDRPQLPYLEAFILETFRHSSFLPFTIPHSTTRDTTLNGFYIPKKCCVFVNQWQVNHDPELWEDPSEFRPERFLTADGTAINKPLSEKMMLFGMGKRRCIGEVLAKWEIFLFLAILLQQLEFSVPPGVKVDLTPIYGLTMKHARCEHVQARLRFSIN
Method in brief: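 O-Demethylation of luciferin 6' methyl ether by human CYP1A2 is monitored as luciferase luminescence. Substrate sits at Km (100uM); enzyme is 20nM. Values are scaled to 57 uM furafylline as maximal inhibition.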

[14] = target: Cytochrome P450 2C9 (Homo sapiens) (UniProt P11712); test: qHTS Assay for Inhibitors and Substrates of Cytochrome P450 2C9 (AID 883); settings: recombinant CYP2C9, luciferin-H luminescence, 60 min; series mostly up to 57.1 µM; note: nearly all actives have a fitted effect of over 60% in size; note: potency is the fitted concentration of half-maximal effect
Sequence of Cytochrome P450 2C9 (Homo sapiens) (P11712 whole entry, looked up): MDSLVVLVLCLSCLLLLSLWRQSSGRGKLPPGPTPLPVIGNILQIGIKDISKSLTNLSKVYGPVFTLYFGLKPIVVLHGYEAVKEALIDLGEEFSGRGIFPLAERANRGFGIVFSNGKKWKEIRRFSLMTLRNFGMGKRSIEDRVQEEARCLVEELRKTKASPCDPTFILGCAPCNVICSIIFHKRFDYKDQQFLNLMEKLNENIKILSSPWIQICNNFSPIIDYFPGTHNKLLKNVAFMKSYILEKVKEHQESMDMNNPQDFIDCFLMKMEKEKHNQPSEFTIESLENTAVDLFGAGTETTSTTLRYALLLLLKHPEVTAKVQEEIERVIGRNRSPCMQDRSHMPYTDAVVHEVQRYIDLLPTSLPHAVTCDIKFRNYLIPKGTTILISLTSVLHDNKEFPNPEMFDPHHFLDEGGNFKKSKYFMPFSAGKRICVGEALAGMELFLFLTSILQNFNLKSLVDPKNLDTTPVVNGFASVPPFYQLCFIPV
Method in brief: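 Turnover of Luciferin-H (100uM, KM) by 10nM human CYP2C9 was measured over 60 min at 37C with NADPH regeneration; inhibitors and some substrates reduce luminescence. Data normalized to sulphaphenazole 57uM.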

[15] = target: Cytochrome P450 3A4 (Homo sapiens) (UniProt P08684); test: qHTS Assay for Inhibitors and Substrates of Cytochrome P450 3A4 (AID 884); settings: recombinant CYP3A4, Luciferin-PPXE luminescence; series mostly up to 57.1 µM; note: nearly all actives have a fitted effect of over 50% in size; note: potency is the fitted concentration of half-maximal effect
Sequence of Cytochrome P450 3A4 (Homo sapiens) (P08684 whole entry, looked up): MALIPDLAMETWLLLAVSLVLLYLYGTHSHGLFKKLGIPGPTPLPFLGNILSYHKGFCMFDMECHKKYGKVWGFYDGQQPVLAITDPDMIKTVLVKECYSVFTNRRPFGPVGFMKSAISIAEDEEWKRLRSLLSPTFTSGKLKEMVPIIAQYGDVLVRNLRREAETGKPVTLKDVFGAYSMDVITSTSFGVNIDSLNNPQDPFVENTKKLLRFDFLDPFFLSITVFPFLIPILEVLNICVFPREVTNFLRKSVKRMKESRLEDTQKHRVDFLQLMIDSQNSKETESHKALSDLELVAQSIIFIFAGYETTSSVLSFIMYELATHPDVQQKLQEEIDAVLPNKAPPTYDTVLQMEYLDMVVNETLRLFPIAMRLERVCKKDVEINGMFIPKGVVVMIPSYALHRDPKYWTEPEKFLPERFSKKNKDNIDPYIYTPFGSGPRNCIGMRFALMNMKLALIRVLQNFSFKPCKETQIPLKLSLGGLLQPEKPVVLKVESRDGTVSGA
Method in brief: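 Luminescent readout of luciferin produced by CYP3A4 (20 nM) dealkylation of Luciferin-PPXE, 25 uM (its KM). NADPH-driven reaction ran 60 min at RT after 10 min compound preincubation; data scaled to 57 uM ketoconazole as 100% inhibition.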

[16] = target: Cytochrome P450 3A4 (Homo sapiens) (UniProt P08684); test: qHTS Assay for Activators of Cytochrome P450 3A4 (AID 885); settings: recombinant CYP3A4, Luciferin-PPXE luminescence, 60 min; series mostly up to 57.1 µM; note: nearly all actives have a fitted effect of over 65% in size
Method in brief: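 Using 20nM recombinant human CYP3A4 in potassium phosphate (200mM), substrate Luciferin-PPXE at 25uM, luminescent luciferin detection followed a 60-min RT NADPH reaction; data scaled to 57 uM ketoconazole.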

[17] = Confirmation and Secondary Assay for Modulators of Hemoglobin Beta Chain Splicing at IVS2 654 locus (AID 910); settings: HeLa EGFP-654 splicing reporter, GFP fluorescence, 48 h; series mostly up to 38.3 µM;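 note: HeLa cells stably carrying EGFP split by mutant beta-globin IVS2-654 intron; % of control where 0% means no effect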
Method in brief: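 Readout: per-well total peak green fluorescence (488 nm ex, 500–520 nm em) from objects 5–250 µm, reflecting correct splicing of an EGFP-654 reporter. Compounds were applied for 2 days at 37 °C to overnight-plated HeLa EGFP-654 cells; controls were DMSO and 500 nM IVS2-654 PNA.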

[18] = Confirmation and Secondary Assay for Modulators of Hemoglobin Beta Chain Splicing at IVS2 705 locus (AID 930); settings: HeLa EGFP-705 splicing reporter, GFP fluorescence, 48 h; series mostly up to 38.3 µM;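 note: HeLa cells stably expressing the EGFP-705 splicing reporter; GFP fluorescence per well restored by corrected splicing of the IVS2-705 intron in EGFP; % of control where 0% means no effect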
Method in brief: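 HeLa cells stably carrying EGFP interrupted by mutant beta-globin intron 2 (IVS2-705) treated 2 days at 37C with compound; 500 nM antisense PNA as control. Correct splicing read as total peak GFP intensity per well by laser-scanning cytometry.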

[19] = qHTS Assay for Identification of Small Molecule Agonists for Hypoxia Response Element Signaling Pathway (AID 914; active = well fitted activation curve with a large enough effect in the signal ratio, with a control signal flat, not every such curve was filed as active; the % refers to the signal ratio; note: % of control where 0% means no effect); settings: ME-180 (cervical carcinoma) HRE-bla reporter, beta-lactamase ratio, CoCl2, 17 h; activation: stronger effect = higher value
Method in brief: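 HRE-bla ME-180 cells with beta-lactamase reporter under hypoxia response element, compounds with EC50 CoCl2 for 17 hours at 37 C. CCF4 substrate, 460nm/530nm emission ratio gave %Activity; AC50 from titration series.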

[20] = target: Cytochrome P450 2C19 (Homo sapiens) (UniProt P33261); test: qHTS Assay for Inhibitors and Substrates of Cytochrome P450 2C19 (AID 899); settings: recombinant CYP2C19, luciferin-H EGE luminescence; series mostly up to 57.1 µM; note: % is set by controls: 0 for no effect and ±100 for the full control effect; nearly all actives have a fitted effect of over 60% in size
Method in brief: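 Reactions contain 5nM enzyme, 10uM Luciferin-H EGE (KM) and 50mM KPO4; compound preincubates 10 min at 37C, NADPH regeneration starts turnover for 60 min. Luminescence after detection reagent gives activity.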

[21] = measured here: cell count channel max response
[22] = measured here: lipid channel max response

Cc1nc2cnc(Nc3ccccc3)nc2n(Cc2ccc(F)cc2)c1=O
7.11%: max response [9, 21]
6.57%: max response [9, 22]
inactive: Potency [1] > 11.4 µM | activity change, negative = inhibition [2] -12.8% | activity change, negative = inhibition [3] -23.6% | activity, negative = inhibition [4] 2.69% | Potency [5] > 9.22 µM | Potency [6] > 46 µM | outcome [7] | Potency [8] | activity change, negative = inhibition [9] 1.06% | Potency [10] | Potency [11] | Potency [12]

COc1ccc(-c2nc3cnc(Nc4cccc(OC)c4)nc3n(C)c2=O)cc1
inactive: Potency [1] > 11.4 µM | activity change, negative = inhibition [2] -11.9% | activity change, negative = inhibition [3] -14.3% | activity, negative = inhibition [4] 0.85% | Potency [5] > 9.22 µM | Potency [6] > 46 µM | outcome [7] | Potency [8] | activity change, negative = inhibition [9] 1.51% | Potency [10] | Potency [11] | Potency [12]
2.29%: max response [9, 21]
2.92%: max response [9, 22]

CS(=O)(=O)Nc1cccc(-c2cncnc2NCc2cccs2)c1
active: Potency [13] 15.8 µM | Potency [14] 0.126 µM | Potency [15] 0.398 µM
16.7%: max response [9, 22]
inactive: Potency [1] > 11.4 µM | activity change, negative = inhibition [2] 5.06% | activity change, negative = inhibition [3] 2.17% | activity, negative = inhibition [4] 12.4% | Potency [5] > 46 µM | Potency [6] > 46 µM | outcome [7] | Potency [8] | Potency [16] | outcome [17] | outcome [18] | activity change, negative = inhibition [9] 4.63% | Potency [11] | Potency [12]
8.3%: max response [9, 21]

Cc1cnc(CNc2ncncc2-c2ccc(C(=O)N(C)C)cc2)cn1
16%: max response [9, 21]
28.5%: max response [9, 22]
active: Potency [13] 20 µM
inactive: Potency [1] > 11.4 µM | activity change, negative = inhibition [2] 5.94% | activity change, negative = inhibition [3] 2.85% | activity, negative = inhibition [4] 9.42% | Potency [5] > 46 µM | Potency [6] > 46 µM | outcome [7] | Potency [8] | Potency [16] | outcome [17] | activation [19] 0.757% | outcome [18] | activity change, negative = inhibition [9] 10.8% | Potency [11] | Potency [12]

COc1ccc(CNc2cc(-c3ccccc3Cl)ncn2)c(OC)c1
inactive: Potency [1] > 11.4 µM | activity change, negative = inhibition [2] -3.31% | activity change, negative = inhibition [3] -0.814% | activity, negative = inhibition [4] 7.16% | Potency [5] > 46 µM | Potency [6] > 46 µM | outcome [7] | Potency [16] | activity change, negative = inhibition [9] 5.7% | Potency [10] | Potency [12]
19.5%: max response [9, 21]
25%: max response [9, 22]

CCNc1ncc2nc(C)c(=O)n(-c3ccc(OC)cc3)c2n1
inactive: activity change, negative = inhibition [2] -29.8% | activity change, negative = inhibition [3] 14.3% | activity, negative = inhibition [4] -9.6% | Potency [5] > 9.22 µM | Potency [6] > 46 µM | outcome [7] | Potency [14] | Potency [15] | Potency [20] | activation [19] -10.1% | activity change, negative = inhibition [9] 4.59% | Potency [10] | Potency [11] | Potency [12]
15%: max response [9, 22]
active: Potency [13] 15.8 µM
11.9%: max response [9, 21]
